From publication PMC4336329 (PLoS ONE, 2015)
In all, about 310,000 compounds went through this assay and about 14,000 (4.5%) showed an effect of 50% or more. Effects have a minus sign here. The sample holds strong results, similar compounds and a random draw of the others, so the mix is not that of the screen.

The compounds below were run against human ether-à-go-go-related gene (hERG) potassium channel (human, UniProt Q12809) (assay: primary screen, population patch clamp on CHO cells stably expressing hERG; higher = less effect of the substance).
Chain of human ether-à-go-go-related gene (hERG) potassium channel (Q12809 whole entry, looked up): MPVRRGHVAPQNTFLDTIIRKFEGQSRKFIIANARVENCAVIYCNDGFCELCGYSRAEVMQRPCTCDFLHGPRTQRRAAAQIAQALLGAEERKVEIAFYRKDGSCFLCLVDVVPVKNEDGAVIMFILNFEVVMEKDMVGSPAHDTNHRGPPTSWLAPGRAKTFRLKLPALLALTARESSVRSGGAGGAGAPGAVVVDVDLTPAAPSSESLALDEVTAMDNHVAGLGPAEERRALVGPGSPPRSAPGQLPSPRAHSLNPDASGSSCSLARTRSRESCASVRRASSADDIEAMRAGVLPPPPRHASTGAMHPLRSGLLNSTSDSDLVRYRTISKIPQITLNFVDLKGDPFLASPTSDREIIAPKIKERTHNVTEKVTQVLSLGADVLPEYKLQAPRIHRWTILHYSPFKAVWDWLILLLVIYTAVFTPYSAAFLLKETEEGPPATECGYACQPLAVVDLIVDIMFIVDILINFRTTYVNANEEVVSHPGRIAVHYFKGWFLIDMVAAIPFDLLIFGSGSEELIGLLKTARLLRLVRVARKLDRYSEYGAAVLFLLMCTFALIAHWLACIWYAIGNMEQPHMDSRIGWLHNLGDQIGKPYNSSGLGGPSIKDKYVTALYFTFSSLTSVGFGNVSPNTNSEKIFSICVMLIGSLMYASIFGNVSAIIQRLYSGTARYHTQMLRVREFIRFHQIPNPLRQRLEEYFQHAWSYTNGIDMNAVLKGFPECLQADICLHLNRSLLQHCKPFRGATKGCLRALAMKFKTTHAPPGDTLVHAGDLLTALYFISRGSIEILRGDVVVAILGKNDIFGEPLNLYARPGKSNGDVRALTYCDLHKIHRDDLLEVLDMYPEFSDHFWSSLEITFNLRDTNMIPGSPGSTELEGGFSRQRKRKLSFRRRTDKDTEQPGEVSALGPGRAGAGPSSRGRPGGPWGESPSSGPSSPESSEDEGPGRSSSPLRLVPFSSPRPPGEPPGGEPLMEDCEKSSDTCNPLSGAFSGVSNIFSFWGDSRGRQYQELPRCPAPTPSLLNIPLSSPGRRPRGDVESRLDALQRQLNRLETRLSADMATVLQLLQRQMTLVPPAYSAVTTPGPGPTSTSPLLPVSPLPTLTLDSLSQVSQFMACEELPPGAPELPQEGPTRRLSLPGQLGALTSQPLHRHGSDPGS
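Further: peak tail current of the secondary pulse compared with the same well before compound.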

Row | SMILES | hERG current change (%, negative = inhibition) at 10uM [%]
1 | CCOC(=O)CC(NC(=O)Cc1ccccc1)c1ccccc1Cl (stereo not drawn) | 1.83
2 | CCCCCCC(=O)N1C/C=C\C(c2ccc(OC)cc2)N(Cc2ccc(F)cc2)C(=O)C1 (stereo not drawn) | -43.7
3 | CC(C)Oc1ccc(S(=O)(=O)N2CCOCC2)cc1NC(=O)C1CCCCC1 | -19.6
4 | Cc1ccc(CN2CC(C(=O)N3CCN(S(=O)(=O)c4ccc(C)cc4C)CC3)CC2=O)cc1 (stereo not drawn) | -28.2
5 | COCCNC(=O)c1cccc(OC2CCN(Cc3ccc(F)c(OC)c3)CC2)c1 | -16.2
6 | CCCC(=O)N1CCN(c2ccc([N+](=O)[O-])cc2Cl)CC1 | -52.2
7 | CCOC(=O)C1CCN(c2c(Nc3ccc(C)c(C)c3)c(=O)c2=O)CC1 | -12.6
8 | Cc1cc2cc(CCNC(=O)c3cccc([N+](=O)[O-])c3)c(=O)[nH]c2cc1C | -47.1
9 | C=CCC(=O)OCCCCCCOc1ccc(C(=O)O)cc1 | -3.87
10 | CC(C)(C)C(=O)Nc1nnc(SCC(=O)NCc2cccs2)s1 | 16.3
11 | CN(C)Cc1nc2ccccc2c(=O)n1Cc1nc(-c2cc3ccccc3o2)cs1 | 9.3
12 | Cn1c2c(c(=O)n(C)c1=O)CN(CC1CCCO1)CN2 (stereo not drawn) | 9.87
13 | Cc1ccc(S(=O)(=O)N(C)CC(=O)N(CC(C)C)C2CCS(=O)(=O)C2)cc1 (stereo not drawn) | -2.85
14 | O=C(Nc1cc(F)ccc1F)N1CCN(c2ccnc3cc(Cl)ccc23)CC1 | -66.4
15 | COC(=O)Cn1c(=NC(=O)c2cc(OC)c(OC)c(OC)c2)sc2cc(OC)ccc21 | 1.18
16 | CC(CNC(=O)CCC(=O)N1CCOc2ccc(Cl)cc21)c1ccccc1 (stereo not drawn) | -40.6
17 | CCOc1ccc(N(C)S(=O)(=O)c2ccc(C)c(C(=O)NCc3ccccc3OC)c2)cc1 | -6.23
18 | COc1ccccc1C(=O)NC(C)c1cccc2ccccc12 (stereo not drawn) | 8.02
19 | CN(C)c1ccc(CN2CC=C(c3ccc(F)cc3)CC2)cc1 | -69.9
20 | CC(=O)N1N=C(c2cccs2)CC1c1cccc([N+](=O)[O-])c1 (stereo not drawn) | -51.6
21 | CC(=O)Nc1ccc(C(=O)NNC(=O)c2cccc(C)c2)cc1 | -1.91
22 | O=C(Cc1ccc(Cl)cc1)Nc1ccc(SC(F)F)cc1 | -1.83
23 | Cc1ccc(-c2nnc3sc(CCc4ccccc4)nn23)cc1 | 6.39

Row | SMILES | hERG current change (%, negative = inhibition) at 10uM [%]
24 | Cc1ccc2nc(-c3cccc(-c4cccc(Cl)c4)c3)c(NCc3ccccc3)n2c1.O=C(O)C(F)(F)F | 16.3
25 | O=C(Nc1ccc(-n2cnnn2)cc1)C(c1ccccc1)c1ccccc1 | 8.56
26 | O=C(CN1CCN(c2ccccc2)CC1)NCc1ccc(F)cc1 | -11
27 | CCOc1ccccc1CN1CCN(Cc2ccon2)CC1CCO (stereo not drawn) | -42.6
28 | COc1ccc(OC)c(-c2nn(-c3ccccc3)cc2C(=O)NCC2CCCO2)c1 (stereo not drawn) | 2.13
29 | COc1cc2c(C(=O)O)c(C)n(C)c2cc1Br | 20.3
30 | CC(C)(C)c1ccc(C(=O)c2c[nH]c(C(=O)NCCCn3ccnc3)c2)cc1 | -71.3
31 | CCCCNC(=O)Nc1nnc(SCC(=O)OCC)s1 | -91.2
32 | CCC(C)(C)n1nnnc1C(c1cc2ccc(OC)cc2[nH]c1=O)N1CCCCC1 (stereo not drawn) | -26.3
33 | O=C(c1ccc(Cl)c(S(=O)(=O)N2CCCCC2)c1)N1CCCCC1 | -31.7
34 | Cc1cc(C)c(S(=O)(=O)N2CCCCC2)c(C)c1N(C)S(=O)(=O)c1ccc(Cl)cc1 | 0.393
35 | Cc1ccc(OCc2nnc(NC(=O)c3ccco3)s2)cc1 | 6.86
36 | c1csc(CNc2nc(-c3cccs3)nc3ccccc23)c1 | -6.81
37 | Cc1ccc(N(Cc2ccccc2)C(=O)c2ccc(F)c(S(=O)(=O)N3CCOCC3)c2)cc1 | -82.7
38 | Clc1ccc(OCCN2CCN(c3ncnc4sccc34)CC2)cc1 | -81.2
39 | O=C(CN1CCN(C(=O)c2ccccc2)CC1)Nc1ncc(Br)cc1Br | -78.1
40 | O=C(NC1CC(=O)N(c2cccc(F)c2)C1)N1CCN(C(=O)c2ccco2)CC1 (stereo not drawn) | -26.1
41 | O=C(NCCc1ccccc1)c1ccco1 | 0.15
42 | COc1ccc(Nc2nnc(Cc3ccccc3)c(=O)[nH]2)c(OC)c1 | 3.85
43 | CCOC(=O)C1(C)/C(=N/Nc2ccccc2Cl)C(=O)C(=O)N1c1ccccc1 (stereo not drawn) | 6.03
44 | COc1ccc(C(=O)C2CCCN(C(=O)c3ccc(F)cc3)C2)cc1OC (stereo not drawn) | -3.95
45 | CCOC(=O)C1(CCc2ccccc2)CCN(C2CCSCC2)CC1 | -76.3
